Test results as given in PubChem BioAssay (NCATS).
Several values for one entry are separate records, joined by “and”; a condition that tells them apart may be missing. Equal entries are not always repeated. Records with an inconclusive call do not appear. A number with no mark means an inactive call. Activity calls are given as the source filed them. Calls follow the shape of the dose curve; as a rule, active = well fitted curve in the direction sought with a large enough effect; inconclusive = small, poorly fitted or top-dose-only effect, or another doubt; inactive = no such curve, though single readings can be large; an effect the other way counts as inactive or inconclusive.
Potency is read from the fitted curve at half-maximal effect.

Test: Viability qHTS for spleen associated tyrosine kinase inhibitor (SYKi) drug resistant MV4-11 cells (AID 1963824); also: nearly all actives have a fitted effect of over 35% in size
Conditions: SYKi-resistant MV4-11 viability, CellTiter-Glo, 72 h; series mostly up to 45 µM
In short: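 CellTiter-Glo luminescence, read 10 min after reagent addition, reports viability after a 72 hr compound exposure. Cells are an MV4-11 line made resistant to SYK inhibition, seeded at 500 per well onto compound-containing plates.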
In the case of `CCCCC(CC)COC(=O)c1ccccc1C(=O)O` (centres undefined), the Potency is reported as 19.7 µM (active). In the case of `COc1nc(N)nc2c1ncn2C1OC(CO)C(O)C1O` (centres undefined), the Potency is reported as “inactive”. In the case of `CNC(=O)Cn1cc(-c2ccc3c(c2)C(F)CC32NC(=O)N(CC(=O)N(Cc3ccc(F)cc3)[C@@H](C)C(F)(F)F)C2=O)cn1` (some centres undefined), the Potency is reported as 0.132 µM (active). For `Cc1ccccc1N1CCN(CCc2nnc3n2CCCC3)CC1`, the Potency was “inactive”. For `COc1ccc(Cl)c(Nc2nc3ccccc3nc2NS(=O)(=O)c2cccc(NC(=O)C(C)(C)N)c2)c1`, the Potency was 8.2 µM (active). In the case of `COc1cc(NC(C)CCCN)c2ncccc2c1` (centres undefined), the Potency is reported as 5.31 µM (active). With `C/C=C/C=N/NC(=O)c1ccncc1` the Potency was “inactive”. In the case of `CCCC(=O)O[C@]1(C(=O)CC)CC[C@H]2[C@@H]3CCC4=CC(=O)CC[C@]4(C)[C@H]3[C@@H](O)C[C@@]21C`, the Potency is reported as “inactive”. For `O=C1OC(CN2CCOCC2)CN1/N=C/c1ccc([N+](=O)[O-])o1` (centres undefined), the Potency was 8.41 µM (active). For `CC[C@]12CCCN3CCc4c(n(c5ccccc45)[C@@](O)(C(=O)OC)C1)[C@@H]32`, the Potency was “inactive”. With `O=C1C(O)=C(O)C(=O)C(O)=C1O` the Potency was “inactive”. In the case of `O=C(NOCCO)c1cc(CN2OCCCC2=O)c(F)c(F)c1Nc1ccc(I)cc1F`, the Potency is reported as 0.0651 µM (active). With `CC1CCc2c(N3CCC(O)CC3)c(F)cc3c(=O)c(C(=O)O)cn1c23` (centres undefined) the Potency was “inactive”. In the case of `Cc1cc(Oc2ccc3nc(COc4ccc(CC5SC(=O)NC5=O)cc4)n(C)c3c2)cc(C)c1N` (centres undefined), the Potency is reported as 16.6 µM (active). In the case of `CC1(C)S[C@H]2[C@H](NC(=O)[C@@H](N)c3ccc(O)cc3)C(=O)N2[C@H]1C(=O)O`, the Potency is reported as “inactive”. In the case of `COCCc1ccc(OCC(O)CNC(C)C)cc1` (centres undefined), the Potency is reported as “inactive”. For `NC(=O)c1cc[n+](CC2=C(C(=O)[O-])N3C(=O)[C@@H](NC(=O)Cc4cccs4)[C@H]3SC2)cc1`, the Potency was “inactive”. With `COCCOc1ccc(N2CCN(CCn3ncc4c3nc(N)n3nc(-c5ccco5)nc43)CC2)cc1` the Potency was 0.103 µM (active). With `O=C(NC[C@H](O)CN1CCc2ccccc2C1)c1ccnc(NC2CCC2)c1` the Potency was 6.61 µM (active). With `Cc1ccc(S(=O)(=O)Nc2cc(-c3ccc(C#N)s3)ccc2C)cc1` the Potency was 0.0332 µM (active). For `COc1ccc2nc3n[nH]c(C)c3c(NCCOCCO)c2c1`, the Potency was 16.4 µM (active) and 13.2 µM (active). With `COc1ccc(S(=O)(=O)Nc2nnc(CC(C)C)s2)cc1` the Potency was “inactive”. In the case of `CCN(CC)CCOC(=O)c1ccc(N)cc1`, the Potency is reported as “inactive”. For `CCN(c1cc(-c2ccc(CN3CCOCC3)cc2)cc(C(=O)NCc2c(C)cc(C)[nH]c2=O)c1C)C1CCOCC1`, the Potency was 20.6 µM (active). For `Nc1ncccc1-c1nc2ccc(-c3ccccc3)nc2n1-c1ccc(C2(N)CCC2)cc1`, the Potency was 5.25 µM (active). With `COc1ccc2nc(SCc3ncc(C)c(OC)c3C)[nH]c2c1` the Potency was “inactive”. With `C[C@@H]1O[C@@H](OC[C@H]2O[C@@H](Oc3c(-c4ccc(O)c(O)c4)oc4cc(O)cc(O)c4c3=O)[C@H](O)[C@@H](O)[C@@H]2O)[C@H](O)[C@H](O)[C@H]1O` the Potency was “inactive”. For `COc1cc2c(cc1OC)C(=O)CC2`, the Potency was “inactive”. In the case of `CC(C)(C)NCC(O)COc1ccccc1OCC1CCCO1` (centres undefined), the Potency is reported as 0.015 µM (active).

Test: Cellular viability qHTS for adrenocortical cancer (ACC) cell line SW-13 (AID 1963989); also: nearly all actives have a fitted effect of over 65% in size;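 as to activity (max response): cells grown in serum-free medium with ITS supplement; % is scaled to controls: 0 for no effect and ±100 for the full control effect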
Conditions: SW-13 ACC cells viability, CellTiter-Glo, 48 h; activity (max response): hits give low values
In short: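 Luminescent ATP read-out (CellTiter-Glo, 20 min at room temperature) measured metabolically competent SW-13 cells after 48 h compound treatment. Final concentrations spanned up to 46 uM; bortezomib served as positive control.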
With `C=CCSCC1Nc2cc(Cl)c(S(N)(=O)=O)cc2S(=O)(=O)N1` (centres undefined) the activity (max response) was 6.34%. With `Cc1cc(O[C@@H](CCC(F)(F)F)c2ccc(C(=O)NCCC(=O)O)cc2)cc(C)c1-c1ccc(C(C)(C)C)cc1` the Potency was 25.1 µM (active). `CCc1nnc(NS(=O)(=O)c2ccc(N)cc2)s1` showed an activity (max response) of 4.19%. `O=C1O[C@H]([C@@H](O)CO)C(O)=C1O` gave an activity (max response) of 0.904%. Molecule `C[C@@H]1C[C@H]2[C@@H]3C[C@H](F)C4=CC(=O)C=C[C@]4(C)[C@@]3(F)[C@@H](O)C[C@]2(C)[C@@]1(O)C(=O)CO` has an activity (max response) of -1.7%. With `C/C=C1\NC(=O)[C@H]2CSSCC/C=C\[C@H](CC(=O)N[C@H](C(C)C)C(=O)N2)OC(=O)[C@H](C(C)C)NC1=O` the Potency was 0.0126 µM (active). In the case of `CC1(C)O[C@@H]2C[C@H]3[C@@H]4CCC5=CC(=O)CC[C@]5(C)[C@@]4(F)[C@@H](O)C[C@]3(C)[C@]2(C(=O)CCl)O1`, the activity (max response) is reported as 9.64%. With `CN(C)C/C=C/C(=O)Nc1ccc(C(=O)N2CCC[C@@H](Nc3ncc(Cl)c(-c4c[nH]c5ccccc45)n3)C2)cc1` the Potency was 0.251 µM (active). Work on `CCc1cc2cc(OC)c(OC)cc2c(Cc2ccccc2)n1` yielded an activity (max response) of -5.12%. In the case of `COc1cccc2c1C(=O)c1c(O)c3c(c(O)c1C2=O)C[C@@](O)(C(C)=O)C[C@@H]3O[C@H]1C[C@H](N)[C@H](O)[C@H](C)O1`, the Potency is reported as 51.7 nM (active) and 501 nM (active). Work on `CC(C)(C)NC(=O)c1cncn1C1CCN(c2ccc(-c3nnc(C(F)(F)F)o3)cn2)CC1` yielded an activity (max response) of -14%. `CCCCC(CC)COC(=O)c1ccccc1C(=O)O` (centres undefined) gave an activity (max response) of 6.28%. With `COc1nc(N)nc2c1ncn2C1OC(CO)C(O)C1O` (centres undefined) the activity (max response) was 12%. For `CNC(=O)Cn1cc(-c2ccc3c(c2)C(F)CC32NC(=O)N(CC(=O)N(Cc3ccc(F)cc3)[C@@H](C)C(F)(F)F)C2=O)cn1` (some centres undefined), the activity (max response) was 8.67%. `Cc1ccccc1N1CCN(CCc2nnc3n2CCCC3)CC1` gave an activity (max response) of 9.97%. In the case of `COc1ccc(Cl)c(Nc2nc3ccccc3nc2NS(=O)(=O)c2cccc(NC(=O)C(C)(C)N)c2)c1`, the Potency is reported as 25.1 µM (active). For `COc1cc(NC(C)CCCN)c2ncccc2c1` (centres undefined), the Potency was 4.61 µM (active). Molecule `C/C=C/C=N/NC(=O)c1ccncc1` has an activity (max response) of -0.764%. For `CCCC(=O)O[C@]1(C(=O)CC)CC[C@H]2[C@@H]3CCC4=CC(=O)CC[C@]4(C)[C@H]3[C@@H](O)C[C@@]21C`, the activity (max response) was 0.342%. `O=C1OC(CN2CCOCC2)CN1/N=C/c1ccc([N+](=O)[O-])o1` (centres undefined) gave an activity (max response) of -3.41%. `CC[C@]12CCCN3CCc4c(n(c5ccccc45)[C@@](O)(C(=O)OC)C1)[C@@H]32` showed an activity (max response) of 1.04%. `O=C1C(O)=C(O)C(=O)C(O)=C1O` gave an activity (max response) of 13.8%. In the case of `O=C(NOCCO)c1cc(CN2OCCCC2=O)c(F)c(F)c1Nc1ccc(I)cc1F`, the Potency is reported as 7.08 µM (active). With `CC1CCc2c(N3CCC(O)CC3)c(F)cc3c(=O)c(C(=O)O)cn1c23` (centres undefined) the activity (max response) was -4.15%. `Cc1cc(Oc2ccc3nc(COc4ccc(CC5SC(=O)NC5=O)cc4)n(C)c3c2)cc(C)c1N` (centres undefined) showed an activity (max response) of -6.08%. Work on `CC1(C)S[C@H]2[C@H](NC(=O)[C@@H](N)c3ccc(O)cc3)C(=O)N2[C@H]1C(=O)O` yielded an activity (max response) of 7.49%. Molecule `COCCc1ccc(OCC(O)CNC(C)C)cc1` (centres undefined) has an activity (max response) of -3.54%. In the case of `NC(=O)c1cc[n+](CC2=C(C(=O)[O-])N3C(=O)[C@@H](NC(=O)Cc4cccs4)[C@H]3SC2)cc1`, the activity (max response) is reported as 11.8%. In the case of `COCCOc1ccc(N2CCN(CCn3ncc4c3nc(N)n3nc(-c5ccco5)nc43)CC2)cc1`, the activity (max response) is reported as -19.9%. In the case of `O=C(NC[C@H](O)CN1CCc2ccccc2C1)c1ccnc(NC2CCC2)c1`, the activity (max response) is reported as -19.6%. For `Cc1ccc(S(=O)(=O)Nc2cc(-c3ccc(C#N)s3)ccc2C)cc1`, the Potency was 0.0447 µM (active). Work on `COc1ccc2nc3n[nH]c(C)c3c(NCCOCCO)c2c1` yielded an activity (max response) of 0.542%. Work on `COc1ccc(S(=O)(=O)Nc2nnc(CC(C)C)s2)cc1` yielded an activity (max response) of -5.12%. `CCN(CC)CCOC(=O)c1ccc(N)cc1` gave an activity (max response) of 7.42%. Work on `CCN(c1cc(-c2ccc(CN3CCOCC3)cc2)cc(C(=O)NCc2c(C)cc(C)[nH]c2=O)c1C)C1CCOCC1` yielded an activity (max response) of -2.62%. For `Nc1ncccc1-c1nc2ccc(-c3ccccc3)nc2n1-c1ccc(C2(N)CCC2)cc1`, the Potency was 25.1 µM (active). For `COc1ccc2nc(SCc3ncc(C)c(OC)c3C)[nH]c2c1`, the activity (max response) was 3.67%. `C[C@@H]1O[C@@H](OC[C@H]2O[C@@H](Oc3c(-c4ccc(O)c(O)c4)oc4cc(O)cc(O)c4c3=O)[C@H](O)[C@@H](O)[C@@H]2O)[C@H](O)[C@H](O)[C@H]1O` gave an activity (max response) of 16.6%. Molecule `COc1cc2c(cc1OC)C(=O)CC2` has an activity (max response) of 12.7%. Molecule `CC(C)(C)NCC(O)COc1ccccc1OCC1CCCO1` (centres undefined) has an activity (max response) of -5.68%.
